Consider 51 compounds from PubChem BioAssay AID1347076 (National Center for Advancing Translational Sciences (NCATS), 2019).

About 13,000 (3.2%) of roughly 400,000 compounds were called active. Roughly 18% stayed inconclusive and do not appear here. Many of the other results were omitted from the sample, so actives are more common in it than they were. Unmarked numbers belong to inactive results. Calls come from the whole dose curve; as a rule, active = well fitted cell-killing curve with a large enough effect; inconclusive = small, poorly fitted or top-dose-only effect, or effect the other way; inactive = flat fitted curve, though single readings scatter.
% is set by controls: 0 for no effect and ±100 for the full control effect; potency is the fitted concentration of half-maximal effect.

The nature of this assay: qHTS assay for MDR1-selective chemotherapeutics: Primary screen using the drug-selected MDR subline cells KB-V1. Note: nearly all actives have a fitted effect of over 60% in size. The following applies: KB-V1 MDR cells viability, CellTiter-Glo, 72 h; series mostly up to 46.1 µM; activity change, negative = cytotoxicity: at the top concentration. The method in brief:
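Compound-treated KB-V1 multidrug-resistant cells, 72 h, 37 degrees C; viability by CellTiter-Glo. Fitted qHTS curves give the values.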
Regarding `O=C1c2ccccc2C(c2nc3ccccc3[nH]2)N1c1ccccc1` (stereo unspecified), the “activity change, negative = cytotoxicity” value was 15.6%.

Turning to `Nc1ccc(C(=O)N2CCN(S(=O)(=O)c3ccc(Cl)cc3)CC2)cc1[N+](=O)[O-]`, the “activity change, negative = cytotoxicity” value was -19.1%.

On to `COC(=O)c1c(C)oc2ccc(N(C(=O)Oc3ccccc3)S(=O)(=O)c3ccccc3)cc12`, for which the Potency was 2.91 µM (active). With `COc1ccc(S(=O)(=O)N(C)C)cc1NC(=O)COC(=O)c1n[nH]c2ccccc12`, the “activity change, negative = cytotoxicity” value is 0.0514%. The same measure, in the same setting: next, `CCC(=O)N1c2ccccc2CC1C(=O)N1CCN(c2ccccc2F)CC1` (stereo unspecified): -0.299%.

As for `Cc1nn(-c2ccccc2)c(-n2cccc2)c1C(=O)O`, the “activity change, negative = cytotoxicity” value is 0.327%. Regarding `CNc1cncc(-c2cccc(C(=O)N3CCOCC3)c2)n1`, the “activity change, negative = cytotoxicity” value was 4.04%. Take `Cc1ccc(CN(C)C[C@@H]2OCc3cnnn3CCCC(=O)N([C@@H](C)CO)C[C@H]2C)cc1`: the “activity change, negative = cytotoxicity” value is 16.2%. Take `Cc1ccccc1Cn1nc(C)c(NC(=O)c2cc(-c3ccc(F)cc3)on2)c1C`: the “activity change, negative = cytotoxicity” value is -2.23%. Still for that read-out and setting: the same measure for `CC1C(=O)N(Cc2cn(Cc3ccco3)nn2)CCS(=O)(=O)N1Cc1ccc(-c2cccc(CO)c2)cc1` (stereo unspecified): -6.01%.

On to `COc1ccccc1NC(=O)C1=C(C)Nc2nc3ccccc3n2C1c1cccs1` (stereo unspecified), for which the Potency is 5.8 µM (active). As to `CCC(CC)C(=O)N1CCc2cc(OC)c(OC)cc2C1COc1ccc(F)cc1` (stereo unspecified), the “activity change, negative = cytotoxicity” value was -17%. Take `CCc1nc2ccc(C(=O)Nc3ccc(OC)c(OC)c3)cn2c1N(C)C(=O)c1cccc(OC)c1`: the “activity change, negative = cytotoxicity” value was 3.04%. Consider `CN(c1ccccc1)S(=O)(=O)c1ccc(C(=O)NCCc2ccccc2)cc1`, for which the “activity change, negative = cytotoxicity” value is -4.77%.

Turning to `CC(=O)NC1=NN(C(C)=O)C(C)(c2ccc(Cl)s2)S1` (stereo unspecified), the Potency was 5.8 µM (active). Regarding `COCc1cccc(-c2csc(C(O)c3ccc(F)cc3)n2)c1` (stereo unspecified), the “activity change, negative = cytotoxicity” value was 2.22%.

Turning to `CCOc1cc(N2CCOCC2)c(OCC)cc1NC(=O)c1ccc(C)s1`, the Potency result is “inactive”. In the case of `COc1cccc(Cn2c(SCc3ccc(C(=O)N4CCCCC4)cc3)nc3ccncc32)c1`, the “activity change, negative = cytotoxicity” value was 13.1%. The same measure, in the same setting: next, `CC(=O)C1=CCC(c2ccccc2)N(S(=O)(=O)c2ccc(C)cc2)C1` (stereo unspecified): 4.38%; `COc1cccc(OCCn2c(-c3ccc(Br)cc3)nc3ccccc3c2=O)c1`: 3.93%.

As to `CCn1c(SCC(=O)Nc2nccs2)nnc1-c1ccco1`, the “activity change, negative = cytotoxicity” value is -3.3%. In the case of `CCCCNC(=O)c1ccccc1NC(=O)C1=C(C)OCCS1`, the “activity change, negative = cytotoxicity” value is -18.7%. For the compound `COC(=O)c1cc(NC(=O)CCS(=O)(=O)c2cc(Br)cc3c2N(C(=O)C2CC2)CC3)cc(C(=O)OC)c1`, the “activity change, negative = cytotoxicity” value was 7.94%. As to `COc1ccc(Cl)cc1C(=O)Nc1ccc(N(C)C(C)=O)cc1`, the Potency was 16.4 µM (active). Turning to `COc1ccc(S(=O)(=O)N2CCC(C(=O)N3CCCC3)CC2)cc1C`, the “activity change, negative = cytotoxicity” value was -33%.

In the case of `O=C(NCc1ccc(Cl)cc1)NCc1ccc(Cl)cc1`, the “activity change, negative = cytotoxicity” value is 9.02%. `COC(=O)c1c(NC(=O)CN(c2ccc(C)c(C)c2)S(C)(=O)=O)sc2c1CCCC2`: the “activity change, negative = cytotoxicity” value was 14.3%.

`CCNC(=O)C1(C)CCCN1C(=O)c1ccc(N(C)C)cc1` (stereo unspecified): the “activity change, negative = cytotoxicity” value is 5.84%. Take `COC(=O)[C@@]1(Cc2ccc(OC)cc2)[C@H]2c3cc(C(=O)N4CCCC4)n(Cc4ccc(OC(F)(F)F)cc4)c3C[C@H]2CN1C(=O)c1ccccc1`: the Potency is 20.6 µM (active).

On to `COc1cc(C(=O)NCCc2csc3nc(-c4ccccc4C)nn23)cc(OC)c1OC`, for which the “activity change, negative = cytotoxicity” value is 5.16%. On to `CN(C)CCNC(=O)c1ccc(-c2cn3c(-c4ccc(Oc5ccccc5)cc4)cnc3cn2)cc1`, for which the “activity change, negative = cytotoxicity” value is 0.255%.

On to `C=CCn1c(C)cc(C2=NNC(=NCC)SC2)c1C`, for which the “activity change, negative = cytotoxicity” value is 0%.

For `Cc1cccc(C(=O)OCC(=O)Nc2sc3c(c2C#N)CCC3)c1`, the “activity change, negative = cytotoxicity” value is -0.263%. Consider `CC1(C(=O)NS(=O)(=O)c2ccc(C#N)cc2)CCN1C(=O)CC1CCCC1` (stereo unspecified), for which the “activity change, negative = cytotoxicity” value was 1.86%. `CCOc1cccc(-c2nn3c(-c4ccccn4)nnc3s2)c1`: the Potency was 5.17 µM (active). Regarding `O=C(CSc1nnc2scc(-c3ccc(F)cc3)n12)NCc1ccco1`, the “activity change, negative = cytotoxicity” value is -5.87%.

With `CCOC(=O)c1ccccc1NC(=O)c1nn(-c2ccc(OC)c(Cl)c2)c(=O)c2c1c1ccccc1n2C`, the “activity change, negative = cytotoxicity” value is -2.72%. Still for that read-out and setting: the same measure for `CC(C)OCCCn1c(SCC(=O)c2ccccc2)nc2c(sc3ccccc32)c1=O`: -4.17%; for `CCCCCCCCN1C(=O)[C@H](CC(=O)NCc2cccc3ccccc23)C[C@@]2(C(=O)OC)CCCCC=C12`: -23.6%; for `Cc1ccc(S(=O)(=O)N[C@H]2CCC[C@@H]2O)cc1`: 2.83%. On to `CCCCOC(=O)c1ccc(NC(c2ccc(C)cc2)P(=O)(OC)OC)cc1` (stereo unspecified), for which the “activity change, negative = cytotoxicity” value was -7.03%.

For `Cc1nc2ccccc2c2oc(C(=O)NCCCN3CCC(C)CC3)cc12`, the “activity change, negative = cytotoxicity” value was -3.06%. Take `CCOC(=O)C1=C(C)Nc2nc3ccccc3n2C1c1cccs1` (stereo unspecified): the Potency is 3.26 µM (active). For the compound `O=S(=O)(ON(c1ccccc1)S(=O)(=O)c1ccccc1)c1ccccc1`, the Potency was 23.1 µM (active). Take `O=C(NCc1ccco1)c1cccc(-c2ccc3nncn3c2)c1`: the “activity change, negative = cytotoxicity” value was -11.8%.

For the compound `O=C1CCCC2=C1[C@@]1(CCC(c3ccccc3)C1)N=C(Nc1nc3ccccc3o1)N2` (stereo partly specified), the “activity change, negative = cytotoxicity” value was -23.4%. For `COc1ccc(OC)c(NC(=O)CSC2=Nc3ccccc3C3=NC(CC(=O)NCCc4ccccc4)C(=O)N23)c1` (stereo unspecified), the “activity change, negative = cytotoxicity” value was 11%. In the case of `O=C(NC1CCCC1)C1c2ccccc2OCC(=O)N1Cc1ccccc1` (stereo unspecified), the “activity change, negative = cytotoxicity” value is -6.86%.

As to `CC(NC(=O)Cn1cc(C(F)(F)F)cc(Cl)c1=O)c1ccccc1` (stereo unspecified), the “activity change, negative = cytotoxicity” value is -0.457%. The same measure, in the same setting: next, `COc1ccc(NS(=O)(=O)c2cc(C(=O)Nc3ccccc3C(=O)O)ccc2C)cc1`: 17%; `CCc1nc2c(OCCOc3ccccc3)cccn2c1N(C)C(=O)c1ccccc1F`: -2.19%.
